Assay results: PubChem BioAssay (NCI)
Where “and” joins values, the source holds several entries; their conditions need not be identical. Equal values may be shown once. The panel holds about 83,000 compounds, 20% with a hit somewhere; the sample as a whole holds those more often.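 Step 1: grow cells in 96-well plates. Step 2: add test compound at a single concentration. Step 3: incubate 48 h. Step 4: record percent growth.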 Values without a mark were called inactive. Calls of active or inactive are those of the source. How the source made its calls: active means growth percent below 10; inactive means the rest.

Tests used:
Experiment in all cases: NCI-60 one-dose screen, 48 h (100 = growth as untreated, 0 = no growth, -100 = all killed)
Details in all cases: 10 µM unless noted
[1] = system: HCT-15 colon
[2] = system: HT29 colon
[3] = system: SNB-75 CNS
[4] = system: SNB-19 CNS
[5] = system: U251 CNS
[6] = system: PC-3 prostate
[7] = system: SK-MEL-5 melanoma
[8] = system: UACC-62 melanoma
[9] = system: LOX IMVI melanoma
[10] = system: SK-MEL-28 melanoma
[11] = system: SK-MEL-2 melanoma
[12] = system: EKVX NSCLC
[13] = system: SN12C renal
[14] = system: UO-31 renal
[15] = system: TK-10 renal
[16] = system: ACHN renal
[17] = system: A498 renal
[18] = system: CCRF-CEM leukemia
[19] = system: MOLT-4 leukemia
[20] = system: CAKI-1 renal

Compound	growth [1]	growth [2]	growth [3]	growth [4]	growth [5]	growth [6]	growth [7]	growth [8]	growth [9]	growth [10]	growth [11]	growth [12]	growth [13]	growth [14]	growth [15]	growth [16]	growth [17]	growth [18]	growth [19]	growth [20]
COc1cc(C(=O)c2ccccc2C(=O)O)c(OC)c2c1CCCC2	93.4% and 104%	105% and 98.2%	94.1% and 87.4%	94.6% and 102%	97% and 100%	93.3% and 103%	96.6% and 97.5%	96.1% and 101%	94.3% and 94.1%	102% and 113%	115%	87.7%	96.4% and 98.3%	81.9% and 84.1%	67.5% and 107%	102% and 103%	52.8% and 110%	113% and 90.4%	86.3% and 95.7%	–
O=C(N/N=C/c1ccc(O)cc1O)c1cccc(Nc2ccnc(C(F)(F)F)c2)c1	27.3%	41.6%	32.2%	35.5%	32.1%	61%	33.7%	-8.61% (active)	13.7%	31.1%	60.7%	28%	25%	34.7%	42.6%	30.3%	44.9%	6.22% (active)	12.2%	–
COc1ccc(Oc2nc(Nc3ccc(N4CCOCC4)cc3)ncc2NC(=O)c2cccc(C(F)(F)F)c2)cc1	58.6%	42.2%	82.3%	87.5%	69.3%	53.7%	92.2%	78.4%	52.4%	99.5%	97.2%	81.3%	85.8%	71.2%	93%	–	63.4%	49.9%	43.7%	88.9%
CCOC(=O)c1nc2c3ccccc3cnn2c1C(=O)c1ccc(OC)cc1	96.4%	98.4%	88.6%	90.7%	89.9%	90.9%	97.1%	95.5%	94%	120%	107%	89.7%	98.5%	79.4%	140%	100%	79.9%	91.2%	88.7%	–
Cc1ccc2[nH]c(=S)[nH]c(=O)c2c1	106%	102%	80.5%	101%	95%	102%	100%	103%	95.5%	111%	111%	104%	99.9%	92.4%	85.4%	–	94.8%	98.8%	93.3%	89.7%
Cc1nnc(NS(=O)(=O)c2ccc(N=Nc3ccc(N)nc3N)cc2)s1	99.7% and 107%	108% and 104%	92% and 89.6%	100% and 112%	105% and 106%	93.8% and 98.2%	117%	97% and 111%	93.2% and 101%	111% and 116%	104% and 116%	104% and 105%	92.3% and 105%	76.1% and 80.1%	112% and 111%	103% and 110%	99.7% and 123%	100% and 105%	102% and 96.3%	–
S=c1nc(CS)[nH]c2ccccc12	93.2%	101%	86.7%	92.5%	96.7%	93.9%	95.7%	90.6%	91%	105%	101%	84%	95.4%	71.8%	161%	93.5%	53.2%	102%	102%	–
O=C(CCN1CCOCC1)Nc1cccc(-n2cc(-c3ccncc3)c(-c3ccc(Cl)c(O)c3)n2)c1	28.5%	-7.51% (active)	-1.7% (active)	48.8%	27.7%	11.4%	20.3%	43.1%	23.1%	49.6%	14.8%	55.7%	42.8%	41.9%	54.5%	–	10.9%	17.7%	28.6%	38.6%
COc1ccc2nc3cc(Cl)ccc3c(NCCCNCCC(C)O)c2c1 (stereo unspecified)	2.36% (active)	4% (active)	-58.8% (active)	-25.6% (active)	-41.4% (active)	-50% (active)	-96.7% (active)	-57% (active)	-68% (active)	-59.3% (active)	-48.2% (active)	-7.41% (active)	-25.9% (active)	-28.1% (active)	8.67% (active)	-1.05% (active)	-79% (active)	-24% (active)	-18.1% (active)	–
CN1C(=O)N(C)C2(c3ccccc3)N(CC(=O)Nc3ccccc3O)C(=O)NC12c1ccccc1 (stereo unspecified)	103%	111%	74.3%	100%	105%	90.3%	101%	91%	96.8%	123%	111%	102%	103%	74.6%	93.9%	102%	121%	111%	102%	–
CCCCC1COc2cccc3c2N1C=C/C3=C\C(=O)N(C)c1cccc(Cl)c1 (stereo unspecified)	99.4%	109%	93%	91.5%	101%	89.6%	102%	85.9%	99%	104%	121%	95.8%	94.2%	78%	112%	98.5%	94.6%	97.2%	86.6%	–
CCN1C(=O)N(c2ccccc2)C2NC(=S)N(/N=C/C=C/c3ccccc3)C21 (stereo unspecified)	12.6%	4.84% (active)	35.5%	22.6%	13.9%	14%	3.14% (active)	20%	14.8%	60.1%	16.8%	23.2%	19.8%	35.5%	50.1%	21.7%	6.81% (active)	3.8% (active)	8.35% (active)	–
COc1ccc(/C(C)=C(\c2ccc(OCCN3CCCCCC3)cc2)c2ccc(OC(=O)C3CCCCC3)cc2)cc1	-76.7% (active)	-71% (active)	-11.1% (active)	3.58% (active)	-84.9% (active)	-49.8% (active)	-99.7% (active)	-73.7% (active)	-93.5% (active)	-84.5% (active)	-78.3% (active)	-25.3% (active)	-87.2% (active)	-96.9% (active)	-79.2% (active)	-88.5% (active)	-3.54% (active)	-31.5% (active)	-13.7% (active)	–
CN(C)C1CCN(C(=O)c2ccc(NC(=O)Nc3ccc(-c4nc(N5CCOCC5)c5cccn5n4)cc3)cc2)CC1	40.5%	6.06% (active)	-40.5% (active)	3% (active)	5.17% (active)	3.69% (active)	-63.6% (active)	-43.5% (active)	-2.24% (active)	-22.4% (active)	-7.66% (active)	-15% (active)	4.15% (active)	8.27% (active)	-20.9% (active)	2.19% (active)	-54.9% (active)	10.5%	0.188% (active)	–
